Experimental findings from PubChem BioAssay (Tox21) are described below.

Results filed as inconclusive are left out. Active and inactive are the calls of the source. Unless noted, calls follow the shape of the dose curve; as a rule, active = well fitted curve in the direction sought with a large enough effect in the repeat runs; inconclusive = weak or mixed curves; inactive = no such curve, though single readings can be large; an effect the other way counts as inactive or inconclusive.

Assay [1] is described as follows: qHTS assay to identify small molecule agonists of the vitamin D receptor (VDR) signaling pathway - cell viability counter screen (AID 743224). Also: series mostly up to about 63 µM; nearly all actives have a fitted effect of over 50% in size. In outline:
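VDR-bla cells were preincubated 4 h at 37C/5% CO2, then exposed to compounds for 16 h. After the 2 h room-temperature bla FRET read, CellTiter-Glo was added to the same wells and luminescence read after 30 min.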
In general terms: qHTS replaces the single test concentration by a dilution series.

Assay [2] can be described thus: qHTS assay to identify small molecule antagonists of the vitamin D receptor (VDR) signaling pathway - cell viability counter screen (AID 743225). Also: nearly all actives have a fitted effect of over 50% in size. Also: potency is read from the fitted curve at half-maximal effect. In outline:
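VDR-UAS-bla HEK 293T cells were plated and incubated 4 h at 37C, then dosed with compound plus 3 nM (final) 1-alpha,25-dihydroxyvitamin D3 for 16 h. After the 2 h beta-lactamase read, viability in the same wells was read as CellTiter-Glo luminescence after 30 min at room temperature.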

A short description of assay [3]: qHTS assay to identify small molecule agonists of the NFkB signaling pathway (AID 1159509; active = well fitted curve in the direction sought with a large enough effect in the signal ratio in the repeat runs, not every such curve was filed as active; the % refers to the signal ratio; also: series mostly up to about 61 µM). In outline:
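ME-180 NFkB-bla, 2,000 cells/well, overnight plating; cpd pinned in DMSO, 5 h 37 C; B/G FRET substrate 1.5 h RT; ex 405, em 460/530 nm.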

A short description of assay [4]: qHTS assay to identify small molecule agonists of the NFkB signaling pathway - cell viability counter screen (AID 1159515; calls by dose curve; also: nearly all actives have a fitted effect of over 55% in size; also: potency is read from the fitted curve at half-maximal effect). In outline: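 NFkB-bla ME-180 cells, 2,000/well, were plated overnight at 37 C, 5% CO2, then exposed to compounds in DMSO for 5 hr. After the bla FRET read, CellTiter-Glo was added to the same wells; luminescence was read after 30 min at room temperature.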

The nature of assay [5]: qHTS assay to identify small molecule agonists of the endoplasmic reticulum stress response signaling pathway (AID 1159516; active = well fitted activation curve with a large enough effect in the signal ratio in the repeat runs, not every such curve was filed as active; the % refers to the signal ratio). In outline:
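CellSensor ESRE-bla HeLa cells, carrying a beta-lactamase reporter driven by the ER stress response element, were plated overnight and exposed to compounds for 5 hr at 37 C. Reporter activity was read as FRET substrate fluorescence after 2 hr at room temperature.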

Assay [6] can be described thus: qHTS assay to identify small molecule antagonists of the retinoid-related orphan receptor gamma (ROR-gamma) signaling pathway - cell viability counter screen (AID 1159520). Also: nearly all actives have a fitted effect of over 50% in size. Also: potency is read from the fitted curve at half-maximal effect. In outline: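 Tet-on ROR gamma CHO cells were given compounds for 2 hr, then doxycycline hyclate at 1 uM final, and incubated 16 hr at 37 C. Viability was measured as ATP content by CellTiter-Glo luminescence.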

Assay [7] in a line: qHTS assay to identify small molecule agonists of the AP-1 signaling pathway - cell viability counter screen (AID 1159525; calls by dose curve; also: nearly all actives have a fitted effect of over 55% in size). In outline:
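AP-1-bla ME-180 cells in Opti-MEM with 0.5% dialyzed FBS, compound exposure 5 h at 37 C in 15-point titration. Viability read in the same wells as ATP content by CellTiter-Glo luminescence, normalised to tetra-n-octylammonium bromide and DMSO controls.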

A short description of assay [8]: qHTS assay to identify small molecule agonists of the AP-1 signaling pathway (AID 1159526; calls by dose curve).
Assay [9] in a line: qHTS assay to identify small molecule agonists of the RXR signaling pathway - cell viability counter screen (AID 1159529). Also: nearly all actives have a fitted effect of over 50% in size. Also: potency is read from the fitted curve at half-maximal effect. In outline: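 RXR-alpha-UAS-bla HEK 293T cells in medium with 2% charcoal-stripped FBS were pre-incubated 5 hr, then compound-treated 16 hr at 37 C. Viability was read by CellTiter-Glo luminescence in the same wells as the beta-lactamase assay, with tetraoctyl ammonium bromide as positive control.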

Assay [10] in a line: qHTS assay to identify small molecule antagonists of the retinoid acid receptor (RAR) signaling pathway - cell viability counter screen (AID 1159551). Also: nearly all actives have a fitted effect of over 35% in size. Also: potency is read from the fitted curve at half-maximal effect. In outline:
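C3RL4 cells were seeded overnight at 37 C, then treated with compounds plus 1 uM (final) retinol for 6 h at 37 C. Viability was read as ATP by CellTiter-Glo luminescence after 30 min at room temperature.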

Assay [11] is described as follows: qHTS assay to identify small molecule antagonists of the retinoic acid receptor (RAR) signaling pathway (AID 1159552; also: nearly all actives have a fitted effect of over 50% in size; also: potency is read from the fitted curve at half-maximal effect). In outline: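 Retinol signaling pathway inhibitors screened in C3RL4 RARE-luciferase reporter cells seeded overnight at 37 C, then compounds added with 1 uM (final) retinol as pathway substrate. After 6 hr at 37 C, luciferase luminescence read after 30 min at room temperature.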

Assay [12] can be described thus: qHTS assay to identify small molecule agonists of the retinoic acid receptor (RAR) signaling pathway (AID 1159553). In outline: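 C3RL4 cells carrying a RARE luciferase reporter were plated overnight at 37 C, then exposed to compounds in DMSO for 6 hr at 37 C and 5% CO2. Luminescence was read 30 min after luciferase reagent addition at room temperature.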
Assay [13] addresses Nuclear receptor ROR-gamma (Homo sapiens) (UniProt P51449). In words: qHTS assay to identify small molecule antagonists of the retinoid-related orphan receptor gamma (ROR-gamma) signaling pathway (AID 1159521; also: nearly all actives have a fitted effect of over 50% in size; also: potency is read from the fitted curve at half-maximal effect). In outline: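 Tet-on ROR-gamma CHO cells with ROR response element-luciferase reporter; compounds added 2 hr before 1 uM doxycycline induction, then 16 hr at 37 C. Antagonism scored as decreased ONE-Glo luminescence.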

Assay [14] concerns the target Retinoic acid receptor RXR-alpha (Homo sapiens) (UniProt P19793). In words: qHTS assay to identify small molecule agonists of the RXR signaling pathway (AID 1159527; calls by dose curve; also: nearly all actives have a fitted effect of over 35% in size). In outline:
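GeneBLAzer RXR-alpha-UAS-bla HEK 293T cells in 2% charcoal-stripped FBS medium were exposed to compounds for 16 hr at 37 C in agonist mode. Beta-lactamase reporter read as 460/530 nm FRET ratio after 2 hr substrate loading.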

Assay [15] in a line: qHTS assay to identify small molecule antagonists of the estrogen related receptor (ERR) signaling pathway - cell viability counter screen (AID 1224818).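 Also: series mostly up to about 46 µM; viability measured after 17.5 h of compound exposure.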 In outline: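 ERR reporter cells plated 6 h at 37 C/5% CO2, then compounds in DMSO pin-transferred and incubated 17.5 h at 37 C. Viability read as CellTiter-Fluor fluorescence after 30 min at 37 C.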
Assay [16] in a line: qHTS assay to identify small molecule antagonists of the estrogen related receptor (ERR) signaling pathway (AID 1224819). In outline:
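ERR reporter cells were plated at 2,000 cells/well and left 6 h at 37 C/5% CO2 before pin-tool transfer of compounds in DMSO. After 18 h at 37 C, One-Glo was added and luminescence was read 30 min later at room temperature.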

A short description of assay [17]: qHTS assay to identify small molecule agonists of the estrogen related receptor (ERR) signaling pathway (AID 1224820). In outline:
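Cells: ERR line from NTP, 2,000/well. Pre-incubation 6 h, 37 C/5% CO2. Compound (DMSO) pin transfer, 18 h 37 C. One-Glo, 30 min RT, luminescence.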

In assay [18] the test system is estrogen-related receptor alpha (ERRalpha) with PGC-1alpha coactivator, human. In words: qHTS assay to identify small molecule antagonists of the estrogen related receptor signaling pathway with the pleiotropic PPARgamma coactivator (PGC) (AID 1224821; calls by dose curve). In outline:
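Luminescent read-out (One-Glo, 30 min at room temperature) following 18 h treatment of PGC/ERR cells at 37 C with compounds delivered in DMSO. Cells had settled 6 h at 37 C/5% CO2 before dosing.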

Assay [19] can be described thus: qHTS assay to identify small molecule antagonists of the estrogen related receptor signaling pathway with the pleiotropic PPARgamma coactivator (PGC) cell viability counter screen (AID 1224822; also: series mostly up to about 46 µM). In outline: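 PGC/ERR cells were seeded at 2,000 cells/well, rested 6 h at 37 C/5% CO2, then given compounds in DMSO by pin tool and incubated 17.5 h at 37 C. Viability came from CellTiter-Fluor fluorescence after 30 min.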

Sequence of Retinoic acid receptor RXR-alpha (Homo sapiens) (P19793 whole entry, looked up): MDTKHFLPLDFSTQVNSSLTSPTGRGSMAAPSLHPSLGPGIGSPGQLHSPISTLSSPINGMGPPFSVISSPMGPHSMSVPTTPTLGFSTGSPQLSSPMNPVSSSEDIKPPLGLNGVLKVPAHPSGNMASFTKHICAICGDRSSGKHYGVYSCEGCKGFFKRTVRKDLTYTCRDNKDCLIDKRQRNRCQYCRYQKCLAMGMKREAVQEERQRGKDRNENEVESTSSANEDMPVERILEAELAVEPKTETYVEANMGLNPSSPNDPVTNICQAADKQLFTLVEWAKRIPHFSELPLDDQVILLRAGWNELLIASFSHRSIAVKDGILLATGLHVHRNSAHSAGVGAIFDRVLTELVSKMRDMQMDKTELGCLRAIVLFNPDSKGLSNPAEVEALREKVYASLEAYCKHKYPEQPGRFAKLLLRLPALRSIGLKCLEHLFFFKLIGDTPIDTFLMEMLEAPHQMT

Regarding `CCCCCCCCCCCSCC(=O)O`, the Potency result in assay [1], in [4], in assay [5], in assay [6], in assay [7] and in assay [10] was “inactive” in each case. The Potency entry in assay [11] and in assay [12] was “inactive” each time. The Potency was 21.9 µM (active) in assay [2] and 19.5 µM (active) in assay [9]. Besides, the call in assay [3] and in assay [8] was inactive.
`CC(C)(C)C(O)/C=C/c1ccc2c(c1)OCO2` (stereo not given): the Potency entry in assay [1], in assay [2], in assay [4], in assay [5], in [6] and in assay [13] was “inactive” each time. For the same compound, the Potency entry in [7], in [14], in assay [9], in [10] and in assay [11] was “inactive” throughout. In [3], the compound was classed as inactive.
`Cc1ccc2c(c1[N+](=O)[O-])C(=O)c1ccccc1C2=O`: the Potency result in assay [1], in assay [2], in assay [4], in [5], in assay [6] and in assay [13] was “inactive” throughout. In addition, the Potency entry in [14], in [9], in [10] and in [11] was “inactive” in each case. Besides, the call in assay [3] was inactive.
Regarding `CCCCCCCC/C=C\CCCCCCCC(=O)OCCO`, the Potency entry in [1], in assay [2], in [4], in assay [5], in [6] and in assay [13] was “inactive” each time. Also, the Potency result in assay [7] and in assay [10] was “inactive” throughout. Further, in assay [3], the outcome was inactive.
Turning to `CCCOC(=O)c1c(Cl)c(Cl)c(Cl)c(Cl)c1C(=O)OCCC`, the Potency entry in assay [1], in assay [4], in [5], in assay [6], in assay [7] and in [14] was “inactive” throughout. For the same compound, the Potency entry in assay [11] was “inactive”. Further, in assay [3], the compound was classed as inactive.
As to `C=CC(=O)NC(C)C`, the Potency result in [1], in assay [2], in assay [4], in assay [5], in assay [6] and in assay [7] was “inactive” each time. For the same compound, the Potency entry in assay [9] and in assay [10] was “inactive” throughout. The call in assay [3] and in assay [8] was inactive.
As to `CCN(CC)CCOc1ccccc1C(=O)CCc1ccccc1`, the Potency result in assay [1], in [2], in [5], in assay [6], in [13] and in [7] was “inactive” throughout. Moreover, the Potency result in assay [11] and in assay [12] was “inactive” in each case. Further, the compound was classed as inactive in [3]. The Potency is 12 µM (active) in assay [4] and 9.52 µM (active) in assay [9].
For the compound `CCN(Cc1cccc(S(=O)(=O)O)c1)c1ccc(C(=C2C=CC(=[N+](CC)Cc3cccc(S(=O)(=O)O)c3)C=C2)c2ccc(O)cc2S(=O)(=O)[O-])cc1`, the outcome in assay [3] and in [8] was inactive. Further, the Potency in assay [4] is 26.5 µM (active); in [6], 10.5 µM (active); in [13], 14.8 µM (active); in assay [10], 14.8 µM (active); in assay [11], 9.32 µM (active). The Potency result in [5] and in assay [14] was “inactive” each time.
As for `CC(=O)OC(C)C[N+](C)(C)C` (stereo not given), the Potency result in assay [1], in assay [2], in [4], in assay [5], in assay [6] and in assay [13] was “inactive” throughout. The Potency result in assay [7], in [14], in assay [9], in [10], in assay [11] and in assay [12] was “inactive” in each case. Further, the Potency entry in [16] and in [18] was “inactive” in each case. The compound was classed as inactive in [3], in assay [15], in [17] and in assay [19].
